# Calls of active or inactive are those of the source.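 Rule for the calls, unless noted: active = visually confirmed hit in the image check and inhibition above 20%; inconclusive = visually confirmed hit but inhibition not above 20%; inactive = no visual hit in the image check.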
# Columns and labels:
# [1] = inhibitors of TNFa-induced NFkB p65 translocation, primary screen, imaging, HUVEC, MLSMR starter and 10KST1 sets (AID 438;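 active = inhibition above 20% together with a positive visual image hit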;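 note: compound added about 3h40 before a 20 min TNFalpha stimulation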;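 for inhibition: signal is the nuclear over cytoplasmic p65 intensity ratio per well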); details: HUVEC TNFa-induced p65 nuclear translocation; cell count: measured here: nuclei count (cytotoxicity indicator), at 2.08 µM; inhibition: at 2 µM, stronger effect = higher value, 0% TNFa-plus-vehicle, 100% no-TNFa wells
# [2] = reduction of polyQ htt aggregates in cells – imaging, exon1htt(103Q)mCFP cells, high-content imaging, primary screen (AID 483;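 active = visual image review flags a hit and inhibition of aggregation exceeds 20%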;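 note: compound exposure lasted 3 days before fixation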;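 for nuclei count: percent of the per-plate median nuclei count of sample wells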); details: exon1htt(103Q)mCFP cell line, aggregate imaging, at 2 µM; inhibition of aggregation: stronger effect = higher value; nuclei count: measured here: cell count, toxicity
# [3] = endothelial E-selectin expression blockers – imaging, HUVEC, immunofluorescence, MLSMR starter and 10KST1 sets, primary screen (AID 487); details: HUVEC TNFalpha-induced E-selectin immunofluorescence imaging, at 2 µM; inhibition: stronger effect = higher value; nuclei count: measured here: cell number, toxicity;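 for inhibition: signal is fraction of cell area covered by stained E-selectin grains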;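 for nuclei count: 100% = median nuclei count of all wells on the same plate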
# [4] = target: Voltage-gated potassium channel subunit beta-2 (Rattus norvegicus) (UniProt P62483); experiment: inhibitors of rat Kvbeta2 reductase activity – biochemical, NADPH fluorescence, primary screen (AID 622;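 active = fluorescence slope higher than the sample average by over 3 SD, cut at about -0.22 in these data, passing the limit was not always enough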;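 note: slope of raw intensity against log time taken from 70 to 1610 s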); details: recombinant KvBeta, 4-cyanobenzaldehyde reduction, at 10 µM, stronger effect = higher value
# [5] = target: Voltage-gated potassium channel subunit beta-2 (Rattus norvegicus) (UniProt P62483); experiment: enhancers of rat Kvbeta2 NADPH turnover – biochemical, NADPH fluorescence, primary screen (AID 623;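 active = NADPH fluorescence slope more negative than the mean of all samples by about 3 SD, 99.7% confidence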;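 note: fluorescence intensity change per second fitted from 20 to 320 s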); details: Recombinant KvBeta, NADPH fluorescence decrease slope, 10 min; at 10 µM; stronger effect = lower value
# [6] = target: Alpha-2C adrenergic receptor (Homo sapiens) (UniProt P18825); experiment: compounds altering alpha2C-coupled GIRK flux – cell-based, HEK293 alpha2C/GIRK1/2, thallium flux, primary screen (AID 624;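 active = fluorescence slope after compound addition differing from the mean of all screened samples at 99.7% confidence, in either direction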;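 note: slope of fluorescence ratio to pre-addition baseline per second over 15 to 24 s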); details: thallium flux BTC fluorescence, at 10 µM, actives lie on both sides
# [7] = blockers of RIG-like receptor reporter activation – cell-based, Sendai virus stimulus, luciferase, 10K MLSCN set, TLR/RLR signaling modifier project, primary screen (AID 602276;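 active = inhibition at or above 50% at 10 µM; inactive = inhibition below 50%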;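 note: firefly luciferase from ISG56 promoter only with Renilla not read in this screen; 0% = Sendai virus plus DMSO and 100% = medium plus DMSO without virus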); details: HEK293 RL24 IRF3 luciferase reporter, at 10 µM, stronger effect = higher value
# [8] = TLR3 IRF3 reporter activation blockers – cell-based, poly I:C stimulus, luciferase, 10K MLSCN set, primary screen (AID 602277;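 active = inhibition of the reporter signal at or above 50%; inactive = inhibition below 50%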); details: HEK293-TLR3 RL24 IRF3 luciferase reporter, at 10 µM, stronger effect = higher value
# Voltage-gated potassium channel subunit beta-2 (Rattus norvegicus), sequence (P62483 whole entry, looked up): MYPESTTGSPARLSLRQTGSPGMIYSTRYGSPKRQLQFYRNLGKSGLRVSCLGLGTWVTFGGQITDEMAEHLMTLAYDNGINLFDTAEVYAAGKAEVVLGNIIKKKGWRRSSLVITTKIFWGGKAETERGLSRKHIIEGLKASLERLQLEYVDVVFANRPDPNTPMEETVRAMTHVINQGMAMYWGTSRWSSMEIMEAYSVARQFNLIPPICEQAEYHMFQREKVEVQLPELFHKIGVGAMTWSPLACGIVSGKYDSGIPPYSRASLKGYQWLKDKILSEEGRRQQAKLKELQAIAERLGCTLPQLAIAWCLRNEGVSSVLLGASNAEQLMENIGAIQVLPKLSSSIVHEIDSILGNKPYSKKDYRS
# Alpha-2C adrenergic receptor (Homo sapiens), sequence (P18825 whole entry, looked up): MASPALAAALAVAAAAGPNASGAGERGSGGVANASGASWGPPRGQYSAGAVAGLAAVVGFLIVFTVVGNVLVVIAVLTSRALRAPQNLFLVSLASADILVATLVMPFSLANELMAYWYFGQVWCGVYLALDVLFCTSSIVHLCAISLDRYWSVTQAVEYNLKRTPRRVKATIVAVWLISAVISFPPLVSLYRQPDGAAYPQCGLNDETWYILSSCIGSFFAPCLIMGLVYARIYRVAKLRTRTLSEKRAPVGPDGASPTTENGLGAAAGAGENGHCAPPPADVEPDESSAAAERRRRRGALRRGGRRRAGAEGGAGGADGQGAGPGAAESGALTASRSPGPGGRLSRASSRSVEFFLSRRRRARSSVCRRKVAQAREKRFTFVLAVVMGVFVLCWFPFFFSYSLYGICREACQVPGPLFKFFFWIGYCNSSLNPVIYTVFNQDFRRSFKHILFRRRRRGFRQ
SMILES,cell count [1],inhibition [1],inhibition of aggregation [2],nuclei count [2] [%],inhibition [3],nuclei count [3] [%],fluorescence slope [4],NADPH fluorescence slope [5],slope [6],inhibition [7],inhibition [8]
CCCCOc1ccc(-c2ncc(Cl)cn2)cc1,469,3% (inactive),13.9% (inactive),98.8,-10% (inactive),115,-0.434 (inactive),-6.7e-06 (inactive),0.00373 (inactive),-30% (inactive),-146% (inactive)
CCN(CC)S(=O)(=O)c1ccc2oc(C(=O)N3CCOCC3)c(C)c2c1,638,-12% (inactive),5.2% (inactive),107,-96.2% (inactive),92.5,-0.543 (inactive),-2.8e-06 (inactive),0.00418 (inactive),-1.83% (inactive),2.02% (inactive)
O=C(Nc1ncc2c(n1)CC(c1ccccc1)CC2=O)c1ccco1 (stereo not drawn),572,-8.6% (inactive),-5.3% (inactive),99.5,-3.8% (inactive),86,-0.534 (inactive),-5.7e-06 (inactive),0.00546 (inactive),9.1% (inactive),9.67% (inactive)
CCCN(Cc1cc2ccc(C)cc2[nH]c1=O)C(=O)c1cccnc1,779,2.6% (inactive),-34.8% (inactive),104,-5.8% (inactive),109,-0.46 (inactive),1.6e-05 (inactive),0.00624 (inactive),11.3% (inactive),27.1% (inactive)
CC(=O)c1ccc(-n2nnnc2SCC(=O)N2CCc3ccccc3C2)cc1,434,-12.9% (inactive),12.1% (inactive),104,0% (inactive),93.6,-0.51 (inactive),2.1e-05 (inactive),0.0053 (inactive),2.55% (inactive),5.8% (inactive)
O=C(COC(=O)CCC(=O)c1cccs1)NCc1ccco1,469,-20.9% (inactive),1.1% (inactive),101,-16.1% (inactive),86.1,-0.332 (inactive),-5.5e-05 (inactive),0.00705 (inactive),18% (inactive),25.1% (inactive)
CCC(=O)N1Cc2ccccc2-c2ccccc2C1=O,642,3% (inactive),-14.4% (inactive),98.3,11% (inactive),126,-0.618 (inactive),-1.2e-05 (inactive),0.006 (inactive),12.1% (inactive),12.9% (inactive)
O=C(Cn1nnc(-c2ccc(CN3CCOCC3)cc2)n1)NC1CCCCC1,447,0.3% (inactive),7.3% (inactive),108,-20.9% (inactive),118,-0.584 (inactive),-4.1e-05 (inactive),0.0043 (inactive),14% (inactive),9.43% (inactive)
CCCC(=O)OCCn1c(Br)nc2c1c(=O)[nH]c(=O)n2C,627,-9.1% (inactive),-10% (inactive),127,-46.5% (inactive),121,-0.509 (inactive),-3.2e-05 (inactive),0.00531 (inactive),20.4% (inactive),15.6% (inactive)
Cc1c(C(=O)NCc2cccnc2)oc2ccc(S(=O)(=O)N3CCCCC3)cc12,614,-17% (inactive),37.3% (active),117,-47.2% (inactive),107,-0.448 (inactive),-0.000103 (inactive),0.00545 (inactive),19.5% (inactive),21.4% (inactive)
CCc1nc(N)c(C#N)c(-c2ccc(OC)c(OC)c2)c1C,628,-4.4% (inactive),-13.8% (inactive),98.5,-37% (inactive),111,-0.384 (inactive),1e-05 (inactive),0.00633 (inactive),16.9% (inactive),21.8% (inactive)
O=S(=O)(Nc1ncccn1)c1ccc(Nc2ncnc3ccccc23)cc1,623,-16.4% (inactive),-7.6% (inactive),89.3,-6% (inactive),105,-0.459 (inactive),-4.3e-05 (inactive),0.00604 (inactive),-24.5% (inactive),12.4% (inactive)
CC1(C)CC(=O)CC(=Nc2ccc(C(=O)O)cc2)C1,487,4.2% (inactive),10.3% (inactive),89.1,2.7% (inactive),112,-0.497 (inactive),-5.1e-05 (inactive),0.0073 (inactive),6.49% (inactive),42.2% (inactive)
CCN(CC)CCCN1C(=O)C(=O)/C(=C(/O)c2ccc3c(c2)OCO3)C1c1ccccn1 (stereo not drawn),621,1.8% (inactive),21.9% (inactive),85.9,-18.3% (inactive),90.7,-0.495 (inactive),-4.9e-05 (inactive),0.00526 (inactive),-5.97% (inactive),12.1% (inactive)
COc1ccc(C2C3=C(OC(C)=O)c4ccccc4C3=Nc3c2c(=O)n(C)c(=O)n3C)cc1 (stereo not drawn),657,0.2% (inactive),-0.9% (inactive),103,-72.4% (inactive),116,-0.41 (inactive),-3.9e-05 (inactive),0.00537 (inactive),12.9% (inactive),12.4% (inactive)
Cc1cc(=O)[nH]c(=S)n1-c1ccccc1,656,7.7% (inactive),5.6% (inactive),103,23.3% (inactive),103,-0.564 (inactive),-3e-05 (inactive),0.00585 (inactive),15.3% (inactive),23.5% (inactive)
Cc1cnc(SCCc2ccncc2)nc1C,650,-17% (inactive),-22.1% (inactive),116,-103% (inactive),101,-0.278 (inactive),-1.1e-05 (inactive),0.00606 (inactive),6.48% (inactive),-3.71% (inactive)
COC(=O)C1C(=O)c2c([nH]c(C(=O)OCCOC(C)C)c2C)CC1C (stereo not drawn),304,-3.3% (inactive),-11.8% (inactive),112,-46.9% (inactive),117,-0.393 (inactive),-5.7e-05 (inactive),0.00401 (inactive),-33.4% (inactive),-43.7% (inactive)
C=CCSC1=C(C#N)C(c2ccccc2Cl)CC(=O)N1 (stereo not drawn),407,-6.5% (inactive),28.2% (inactive),74.3,-59% (inactive),171,-0.561 (inactive),5.8e-06 (inactive),0.0048 (inactive),25.7% (inactive),14.1% (inactive)
COc1c(C(=O)Nc2c(C)n(C)n(-c3ccccc3)c2=O)ccc2ccccc12,239,-1.7% (inactive),16.4% (inactive),63.2,-68.7% (inactive),117,-0.512 (inactive),-3.9e-05 (inactive),0.00486 (inactive),6.79% (inactive),11.2% (inactive)
Cc1ccc2c(c1)C1CCCC3C1N2CC(=O)N3Cc1ccccc1 (stereo not drawn),331,-7.1% (inactive),-7.3% (inactive),81.8,-136% (inactive),131,-0.498 (inactive),-3.8e-05 (inactive),0.00336 (inactive),7.59% (inactive),-11.1% (inactive)
CCOC(=O)c1ccccc1NC(=O)CSc1nnc(COc2ccccc2C)n1C,667,14.9% (inactive),11.9% (inactive),97.3,45.4% (inactive),100,-0.346 (inactive),-4.2e-05 (inactive),0.00577 (inactive),16.9% (inactive),22.9% (inactive)
COC(=O)Cc1c(C)nc2nc[nH]n2c1=O,648,-6% (inactive),2.1% (inactive),103,-21.9% (inactive),104,-0.313 (inactive),-4e-05 (inactive),0.0059 (inactive),8.47% (inactive),13.4% (inactive)
CCc1ccccc1NC(=O)c1cnc2n(c1=O)CCS2,582,-3.9% (inactive),-4.9% (inactive),94.6,-4.7% (inactive),117,-0.494 (inactive),-1.7e-05 (inactive),0.00691 (inactive),12.7% (inactive),-13.2% (inactive)
O=C(O)c1cccn2c(=O)c3ccccc3nc12,799,-2.3% (inactive),-14.1% (inactive),84.3,-19.6% (inactive),126,-0.313 (inactive),-2.6e-05 (inactive),0.0061 (inactive),8.6% (inactive),6.83% (inactive)
CCOC(=O)C(C#N)C(c1cccnc1)c1c(C)[nH][nH]c1=O (stereo not drawn),710,-7.5% (inactive),-3.8% (inactive),93,-131% (inactive),101,-0.325 (inactive),-3.9e-05 (inactive),0.0052 (inactive),6.49% (inactive),9.18% (inactive)
CN(C)c1nc(SCCOC(=O)c2ccccc2)nc(N(C)C)n1,775,-4.7% (inactive),-21.8% (inactive),118,-45.1% (inactive),102,-0.385 (inactive),2.1e-06 (inactive),0.00433 (inactive),8.47% (inactive),11.2% (inactive)
CCOC(=O)N1CCC(N(C(=O)Nc2cccc(OC)c2)C(C)CC)CC1 (stereo not drawn),534,-4.4% (inactive),-16.1% (inactive),44,-60.6% (inactive),98.9,-0.513 (inactive),-3.9e-05 (inactive),0.00561 (inactive),12.2% (inactive),11.5% (inactive)

# Reference: PubChem BioAssay
